# Records with an inconclusive call do not appear. The source made the active and inactive calls. The calls were made as follows, unless noted: active = hit-call score of the fitted dose curve at least 0.9, where 1 is the maximum; inconclusive = response in the unintended direction; inactive = score below 0.9.
# Legend:
# [1] = STM_H9_CystineISnorm_perc: Stemina devTOX quickPredict H9 human embryonic stem cell (hESC)-based Assay for Cystine (CYSS) Metabolite Biomarker, Normalized (AID 2283713; active = hit-call score of the fitted dose curve at least 0.9, where 1 is the maximum; inactive = score below 0.9)
# Method in brief: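 Cells are held undifferentiated and treated for 72h, receiving fresh medium with compound every 24h. Cystine secreted during the final day is quantified by UPLC-HRMS against a labeled spike-in, then expressed relative to the DMSO vehicle median.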
# [2] = CEETOX_H295R_MTT_cell_viability: Viability Assessment in the CeeTox HT-H295R MTT Assay (AID 2283718; active = hit-call score of the fitted dose curve at least 0.9, where 1 is the maximum; inactive = score below 0.9;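 as to AC50: curve fitted both ways so AC50 may mark viability loss or gain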)
# Method in brief: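 H295R cells prestimulated 48 h with 10 uM forskolin, then exposed 48 h to test chemical (0.1% DMSO final). Viability by MTT (0.5 mg/ml, 4 h, 37 C), absorbance 570/650 nm; percent change versus DMSO, bidirectional fit.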
# [3] = Tanguay_ZF_120hpf_ActivityScore_legacy: (Legacy) Oregon State University Tanguay Lab 120 Hour Post-fertilization zebrafish Assay Score for Activity (AID 2283742);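 as to AC50: dechorionated Tropical 5D wild-type zebrafish embryos held singly per well; static exposure from 6 hpf until 120 hpf at 28 °C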
# Method in brief: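 In this whole-embryo screen, dechorionated zebrafish were exposed from 6 hpf until 120 hpf at 28C under a 0.64% DMSO vehicle. Developmental malformations and death were recorded by brightfield microscopy as binary endpoints.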
# [4] = molecular target: Luciferin 4-monooxygenase (Photinus pyralis) (UniProt P08659); assay: CCTE_Simmons_QuantiLum_inhib_2: CCTE's Firefly Luciferase Inhibition Assay, Simmons Lab (AID 2283767);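 as to AC50: potency for inhibitors that lower luciferase luminescence relative to DMSO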
# Method in brief: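 First, 5 ng purified luciferase in phosphate buffer with BSA is dispensed per well. Next, test chemicals (5 nM to 87.5 uM final, 0.5% DMSO) are added and incubated 30 min at 37C in darkness. Finally, luciferin reagent is injected and luminescence read kinetically.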
# [5] = ACEA_AR_agonist_AUC_viability: ACEA Biosciences xCELLigence Real-Time Cell Analysis on Androgen Receptor Agonism for Viability (AID 2283775);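 as to AC50: viability read 80 hours after compound addition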
# Method in brief: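 22Rv1 cells; impedance growth kinetics; 8-pt 1:4 dilutions from 100 uM top final, ≤0.5% DMSO; n = 2; 80 h read; AUC viability, loss-of-signal vs DMSO.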
# [6] = ACEA_AR_antagonist_AUC_viability: ACEA Biosciences xCELLigence Real-Time Cell Analysis on Androgen Receptor Antagonism for Viability (AID 2283776);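 also: 22Rv1 human prostate cancer cells growing on impedance electrode plates; area under impedance growth curve at 80 h after dosing as viability; hits lower the growth signal relative to DMSO meaning cytotoxicity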
# Method in brief: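 22Rv1 prostate cells, continuous dosing up to 100 uM final (0.5% DMSO max), duplicate plates. Growth measured by impedance; AUC at 80 h, loss of signal vs DMSO.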
# [7] = STM_H9_OrnCyssISnorm_ratio: Stemina devTOX quickPredict H9 human embryonic stem cell (hESC)-based Assay for Ornithine (ORN):Cystine (CYSS) Ratio (AID 2283714)
# Method in brief: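 H9 hESC, 72h, q24h re-dose; last-day media → acetonitrile deproteinization → UPLC-HRMS. ORN:CYSS ratio from isotope-normalized EIC areas, vs 0.1% DMSO; MTX references on each plate.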
# [8] = ArunA_CellTiter_hNC: Viability Assessment in the ArunA Biomedical's Oris Neural Crest (hNC) Cell Migration Assay (AID 2283752)
# Method in brief: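 Seed 60,000 hNC cells per well onto Matrigel in basal growth medium containing LIF and bFGF. Incubate 16 h at 37C. Replace with test medium containing chemical for 72 h, then assess viability by CellTiter Aqueous One.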
# [9] = ArunA_CellTiter_hNP: Viability Assessment in the ArunA Biomedical's Oris Neural Crest (hNC) Cell Migration Assay (AID 2283753)
# Method in brief: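 Viability read with CellTiter 96 Aqueous One after 72 h chemical exposure of human hNP1 neuroprogenitors, which were plated on Matrigel in LIF/bFGF medium 16 h beforehand. Endpoint fitted in positive direction relative to DMSO.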
# [10] = ArunA_Migration_hNC: ArunA Biomedical's Oris Neural Crest (hNC) Cell Migration Assay (AID 2283755)
# Method in brief: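 Calcein-AM fluorescence (ex494 nm/em 517 nm) in the stopper-defined detection zone quantifies migration of hNC cells after 72 h chemical exposure; 60,000 cells/well plated on Matrigel with LIF and bFGF, 16 h pre-incubation. DMSO baseline.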
# [11] = ArunA_NOG_NucleusCount: ArunA Biomedical's Neurite Outgrowth (NOG) Assay for Nucleus Count (AID 2283756)
# Method in brief: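 Viable neuron count, from Hoechst nuclei passing size and intensity gates, imaged at 20x on differentiated H9-derived human neurons. Exposure lasted 48 h from seeding; activity was scored relative to DMSO.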
# [12] = ArunA_NOG_NeuritesPerNeuron: ArunA Biomedical's Neurite Outgrowth (NOG) Assay for Neurites Per Neuron (AID 2283758)
# Method in brief: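 Differentiated human H9-derived neurons exposed to chemicals for 48 h from seeding, then stained with Hoechst and βIII-tubulin/DyLight 488. Automated imaging counted neurites (processes >10 um) per valid neuron; loss of signal versus DMSO scored.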
# [13] = ArunA_NOG_BranchPointsPerNeurite: ArunA Biomedical's Neurite Outgrowth (NOG) Assay for Branch Points Per Neurite (AID 2283759)
# Method in brief: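 Automated image analysis traced neurites (processes >10 um) from valid cell bodies after Hoechst and βIII-tubulin staining. hNN cells from H9 embryonic stem cells, 48 h exposure. Fitted bidirectionally against DMSO.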
# [14] = system: Thyroperoxidase (TPO), gene 445522; assay: CCTE_Simmons_GUA_TPO: CCTE's Guaiacol Assay for Thyroperoxidase (TPO) Inhibition, Simmons Lab (AID 2283750)
# Method in brief: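 Porcine thyroid microsomes (25 ug) in 200mM potassium phosphate, preincubated 30 s at 37C with compound (8 concentrations, 5 nM–87.5 uM) and 35mM guaiacol; 1mM H2O2 starts reaction. Absorbance change at 450nm over first 80 s; loss of signal versus DMSO, three replicates.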
# [15] = ArunA_Migration_hNP: ArunA Biomedical's Oris Neuroprogenitor (hNP) Cell Migration Assay (AID 2283754)
# Method in brief: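 Readout is calcein-AM fluorescence (ex494/em517) of cells migrating into the detection zone, relative to DMSO. hNP1 cells (H9-derived) grown on Matrigel behind stoppers 16 h, then stoppers pulled and chemical applied 72 h; cytochalasin D as control.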
# [16] = ArunA_NOG_NeuriteLength: ArunA Biomedical's Neurite Outgrowth (NOG) Assay for Neurite Length (AID 2283757)
# Method in brief: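 Total neurite length per neuron, from traced βIII-tubulin-labelled processes longer than 10 um on viable Hoechst-gated cells, was scored as decrease from DMSO. Cells were hESC (H9)-derived neurons given 48 h chemical exposure immediately after seeding.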
# Luciferin 4-monooxygenase (Photinus pyralis), sequence (P08659 whole entry, looked up): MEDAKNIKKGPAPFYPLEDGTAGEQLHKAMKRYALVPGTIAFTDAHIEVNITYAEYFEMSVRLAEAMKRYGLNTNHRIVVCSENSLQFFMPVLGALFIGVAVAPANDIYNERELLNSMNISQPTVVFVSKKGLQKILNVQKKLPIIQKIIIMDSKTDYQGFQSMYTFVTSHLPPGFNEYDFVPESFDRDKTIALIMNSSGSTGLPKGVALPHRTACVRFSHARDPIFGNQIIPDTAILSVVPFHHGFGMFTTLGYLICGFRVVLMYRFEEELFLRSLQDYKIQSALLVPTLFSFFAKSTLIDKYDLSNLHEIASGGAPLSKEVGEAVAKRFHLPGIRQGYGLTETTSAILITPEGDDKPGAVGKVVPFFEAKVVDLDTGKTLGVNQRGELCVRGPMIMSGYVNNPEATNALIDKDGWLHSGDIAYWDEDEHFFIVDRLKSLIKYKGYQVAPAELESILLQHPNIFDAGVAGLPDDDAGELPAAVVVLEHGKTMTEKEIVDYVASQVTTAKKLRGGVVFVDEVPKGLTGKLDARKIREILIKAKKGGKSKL
compound,measurement,setting,value
Cc1oc(-c2ccccc2)nc1CCOc1cccc2c1ccn2CCC(=O)O,AC50,[1],0.0105 µM (active)
same,outcome,[2],inactive
same,outcome,[3],inactive
same,outcome,[4],inactive
same,AC50,[5],68.8 µM (active)
same,AC50,[6],65.7 µM (active)
COCCOCCOC,outcome,[1],inactive
same,outcome,[7],inactive
same,outcome,[3],inactive
same,outcome,[6],inactive
CC1=C(/C=C/C(C)=C/C=C/C(C)=C/CO)C(C)(C)CCC1,outcome,[1],inactive
same,outcome,[3],inactive
same,outcome,[4],inactive
same,AC50,[5],72.2 µM (active)
same,AC50,[6],79.8 µM (active)
OC[C@@H](O)[C@@H](O)[C@H](O)[C@H](O)CO,outcome,[1],inactive
same,outcome,[7],inactive
same,outcome,[3],inactive
same,outcome,[8],inactive
same,AC50,[9],80.6 µM (active)
same,outcome,[10],inactive
same,AC50,[11],50 µM (active)
same,outcome,[12],inactive
same,AC50,[13],9.92 µM (active)
same,outcome,[6],inactive
NC(=O)Cn1c(=O)cc(CCN2CCN(c3nccc4sccc34)CC2)c2ccc(F)cc21,outcome,[1],inactive
same,outcome,[7],inactive
same,outcome,[2],inactive
same,outcome,[3],inactive
same,outcome,[5],inactive
same,AC50,[6],12.1 µM (active)
CCOc1ccc2c(c1)C(C)=CC(C)(C)N2,outcome,[1],inactive
same,outcome,[7],inactive
same,outcome,[2],inactive
same,outcome,[3],inactive
same,AC50,[14],130 µM (active)
same,outcome,[4],inactive
same,AC50,[5],79.8 µM (active)
same,AC50,[6],89.5 µM (active)
Oc1ccc2ccccc2c1N=Nc1ccccc1,outcome,[1],inactive
same,outcome,[7],inactive
same,outcome,[2],inactive
same,AC50,[3],0.0559 µM (active)
same,outcome,[8],inactive
same,outcome,[15],inactive
same,outcome,[10],inactive
same,outcome,[13],inactive
same,AC50,[4],12.6 µM (active)
same,outcome,[6],inactive
O=c1c(O)c(-c2ccc(O)c(O)c2)oc2cc(O)cc(O)c12,outcome,[1],inactive
same,outcome,[3],inactive
same,outcome,[8],inactive
same,AC50,[9],3.88 µM (active)
same,AC50,[15],3.08 µM (active)
same,AC50,[10],2.36 µM (active)
same,AC50,[16],9.45 µM (active)
same,AC50,[12],7.94 µM (active)
same,AC50,[13],8.06 µM (active)
same,AC50,[4],53.8 µM (active)
same,AC50,[5],17.8 µM (active)
Nc1ccccc1N,outcome,[1],inactive
same,AC50,[7],8.66 µM (active)
same,outcome,[2],inactive
same,outcome,[3],inactive
same,AC50,[4],24.8 µM (active)
same,outcome,[5],inactive
same,AC50,[6],24.2 µM (active)
Cc1cccc(Nc2cc(Cl)nc(SCC(=O)O)n2)c1C,AC50,[1],53.6 µM (active)
same,outcome,[2],inactive
same,outcome,[3],inactive
same,outcome,[5],inactive
same,outcome,[6],inactive
C=CCc1ccc(O)c(OC)c1,outcome,[2],inactive
same,outcome,[3],inactive
same,outcome,[4],inactive
same,outcome,[5],inactive
same,outcome,[6],inactive
O=C(O)Cc1ccccc1Nc1c(Cl)cccc1Cl,outcome,[1],inactive
same,outcome,[7],inactive
same,AC50,[3],35 µM (active)
same,AC50,[5],42.1 µM (active)
same,AC50,[6],50 µM (active)
COc1ccc2c(c1)c(CC(=O)O)c(C)n2C(=O)c1ccc(Cl)cc1,outcome,[1],inactive
same,AC50,[7],84.8 µM (active)
same,outcome,[2],inactive
same,AC50,[5],37 µM (active)
same,AC50,[6],25.4 µM (active)
CCCCc1ccc2c(n1)[C@@H](c1ccc(OC)cc1C[C@H](C)C(=O)O)[C@H](C(=O)O)[C@H]2c1ccc2c(c1)OCO2,outcome,[1],inactive
same,outcome,[3],inactive
same,outcome,[8],inactive
same,outcome,[9],inactive
same,outcome,[15],inactive
same,outcome,[10],inactive
same,outcome,[11],inactive
same,outcome,[13],inactive
same,outcome,[5],inactive
same,AC50,[6],19.9 µM (active)
CCCCC(CC)COC(=O)CC(C(=O)OCC(CC)CCCC)S(=O)(=O)O (centres undefined),outcome,[1],inactive
same,outcome,[7],inactive
same,outcome,[3],inactive
same,outcome,[8],inactive
same,AC50,[9],7.54 µM (active)
same,AC50,[15],77.9 µM (active)
same,AC50,[10],28.7 µM (active)
same,outcome,[11],inactive
same,outcome,[16],inactive
same,outcome,[12],inactive
same,AC50,[4],13.1 µM (active)
same,AC50,[5],88.4 µM (active)
same,AC50,[6],85.2 µM (active)
CCCc1cc(=O)[nH]c(=S)[nH]1,outcome,[1],inactive
same,outcome,[7],inactive
same,outcome,[3],inactive
same,outcome,[15],inactive
same,outcome,[10],inactive
same,outcome,[11],inactive
same,outcome,[16],inactive
same,outcome,[12],inactive
same,outcome,[13],inactive
same,outcome,[4],inactive
same,outcome,[6],inactive
CC(CO)OC(C)CO (centres undefined) (tested in a mixture with another compound),outcome,[1],inactive
same,outcome,[3],inactive
same,outcome,[5],inactive
O=c1[nH]cc(F)c(=O)[nH]1,AC50,[1],2.71 µM (active)
same,AC50,[7],3 µM (active)
same,outcome,[3],inactive
same,AC50,[5],2.42 µM (active)
same,AC50,[6],1.76 µM (active)
Cc1c(C(=O)O)c(O)cc2c1C(=O)c1c(O)c([C@@H]3O[C@H](CO)[C@@H](O)[C@H](O)[C@H]3O)c(O)c(O)c1C2=O,outcome,[1],inactive
same,outcome,[7],inactive
same,outcome,[2],inactive
same,outcome,[3],inactive
same,AC50,[4],18.5 µM (active)
same,outcome,[6],inactive
C[C@]12C=CC(=O)C=C1CC[C@@H]1[C@@H]2C(=O)C[C@@]2(C)[C@H]1CC[C@]2(O)C(=O)CO,AC50,[2],0.844 µM (active)
same,outcome,[3],inactive
same,outcome,[4],inactive
same,outcome,[6],inactive
CC=Cc1ccc(O)c(OC)c1,outcome,[2],inactive
same,outcome,[3],inactive
same,outcome,[4],inactive
same,AC50,[5],50 µM (active)
same,AC50,[6],19.3 µM (active)

# — PubChem BioAssay (EPA / NIEHS)
